Results: PubChem BioAssay (EPA / NIEHS)
Where “and” joins values, the source holds several entries; their conditions need not be identical. Identical values can stand only once. The source holds several records for some structures; these can differ, active in one and inactive in another. Calls of active or inactive are those of the source. Rule for the calls: active = hit-call score of the fitted dose curve at least 0.9, where 1 is the maximum; inactive = score below 0.9.

Assay: ATG_GLI_CIS: Attagene CIS-FACTORIAL HepG2 Assay for human Zinc Finger Protein GLI1 (AID 2282945)
Details: HepG2, Attagene cis-factorial reporter mRNA, GLI element; actives raise or lower the signal
Description: ATG_CIS is a cell-based, multiplexed-readout assay that uses HepG2, a human liver cell line, with measurements taken at 24 hours after chemical dosing in a 24-well plate.ATG_GLI_CIS is one of 52 assay component(s) measured or calculated from the ATG_CIS assay. It is designed to make measurements of mRNA induction, a form of inducible reporter, as detected with fluorescence intensity signals by Reverse transcription polymerase chain reaction (RT-PCR) and Capillary electrophoresis technology.Data from the assay component ATG_GLI_CIS was analyzed into 1 assay endpoint. This assay endpoint, ATG_GLI_CIS, was analyzed with bidirectional fitting relative to DMSO as the negative control and baseline of activity. Using a type of inducible reporter, measures of mRNA for gain or loss-of-signal activity can be used to understand the reporter gene at the transcription factor-level as they relate to the gene GLI1. Furthermore, this assay endpoint can be referred to as a primary readout, because this assay has produced multiple assay endpoints where this one serves a reporter gene function. To generalize the intended target to other relatable targets, this assay endpoint is annotated to the dna binding intended target family, where the subfamily is zinc finger.
Human liver HepG2 cells are transiently transfected with multiple reporter transcription units (MRTUs) in 6-well plates using FuGene 6 reagent (Roche; 3 ml FuGene/1 mg DNA). The MRTU constructs are regulated by a cis-regulating element (promoter). […] A major difference between the CIS and TRANS system is that in CIS activities of endogenous TFs are measured, whereas the TRANS assay evaluates changes in activities of exogenous, chimeric NR-Gal4 proteins. […] At the end of 24 hour incubation, total RNA was isolated using TriZol reagent (Invitrogen). The isolated RNA is then reverse-transcribed using oligo(dT) primer and Mo-MLV reverse transcriptase (Invitrogen) with DNAse I (Ambion) treatment for 30 min. The one-tenth of the produced cDNA was amplified by PCR using Taq DNA polymerase (Invitrogen) and two reporter sequence-specific primers. The PCR products were fluorescently labeled by primer extension with 6-arboxyfluorescein (6-FAM) 5'-labeled reporter sequence-specific primer (2 min at 95 C, 20 s at 68 C and 10 min at 72 C) and these products were digested with 5U of HpaI (New England Biolabs) for 2h at 37 C. The fragments were purified using Qiaquick PCR columns (Qiagen), analyzed on an ABI 3130xL genetic analyzer (Applied Biosystems) with peak positions identified by using a set of X-rhodamine (ROX)-labeled MapMarker1000 molecular weight standards (BioVentures). The raw capillary electrophoresis data was processed using Attagraph software (Attagene).

Compound | outcome | AC50
Cc1ccccc1[N+](=O)[O-] | inactive | 
CCCCCCCCCC[N+](C)(C)CCCCCCCCCC |  | 100 µM (active)
CCCCCCCCCc1ccc(O)cc1 | inactive | 184 µM (active)
COc1ccc(O)c(C(C)(C)C)c1 | inactive | 
CCC(C)(c1ccc(O)cc1)c1ccc(O)cc1 | inactive | 60.5 µM (active)
Cc1cccc([N+](=O)[O-])c1 | inactive | 
c1ccc(-c2ccccc2)cc1 | inactive | 
CCCN(CCC)N=O | inactive | 
C[C@]12CCC(=O)C=C1CC[C@@H]1[C@@H]2CC[C@@]2(C)[C@H]1CC[C@]2(C)O | inactive | 
Nn1cnnc1 | inactive | 
Cc1ccc(O)c(C)c1 | inactive | 
CCNc1nc(NC(C)C)nc(SC)n1 | inactive | 
CCSC(=O)N(CC)C1CCCCC1 | inactive | 
Cc1ccccc1O | inactive | 
ClC(Cl)=C(c1ccc(Cl)cc1)c1ccc(Cl)cc1 | inactive | 131 µM (active) and 63.1 µM (active) and 121 µM (active)
ClC1=C(Cl)[C@]2(Cl)[C@@H]3[C@@H](Cl)[C@H]4O[C@H]4[C@@H]3C1(Cl)C2(Cl)Cl | inactive | 
CC(C)(c1ccccc1)c1ccc(O)cc1 | inactive | 55.4 µM (active)
CCC(=O)O[C@H]1CC[C@H]2[C@@H]3CCC4=CC(=O)CC[C@]4(C)[C@H]3CC[C@]12C | inactive | 

Compound | outcome | AC50
Cc1cc2c3c(c1)C(c1ccccc1)=N[C@@H](NC(=O)c1ccncc1)C(=O)N3CC2 | inactive | 
O=C(O)C(F)(F)C(F)(F)C(F)(F)C(F)(F)C(F)(F)F | inactive | 
O=C(O)C(F)(F)C(F)(F)C(F)(F)C(F)(F)C(F)(F)C(F)(F)C(F)(F)C(F)(F)C(F)(F)F | inactive | 
CC1=C2C[C@H]3[C@@H](CC=C4C[C@@H](O)CC[C@@]43C)[C@@H]2CC[C@]12O[C@@H]1C[C@H](C)CN[C@H]1[C@H]2C | inactive | 
O=C(O)C(F)(F)C(F)(F)C(F)(F)C(F)(F)C(F)(F)C(F)(F)C(F)(F)C(F)(F)F | inactive | 
Sc1ccccc1 | inactive | 
Oc1c(Cl)c(Cl)c(Cl)c(Cl)c1Cl | inactive | 82 µM (active)
O=C(NC(=O)c1c(F)cccc1F)Nc1cc(Cl)c(OC(F)(F)C(F)F)c(Cl)c1 | inactive | 
CO/C=C(/C(=O)OC)c1ccccc1COc1cccc(C(F)(F)F)n1 | inactive | 
Cc1cc(O)ccc1Cl | inactive | 
NS(=O)(=O)C(F)(F)C(F)(F)C(F)(F)C(F)(F)C(F)(F)C(F)(F)C(F)(F)C(F)(F)F | inactive | 
Oc1ccc(Cl)cc1Cl | inactive | 
CCCCCCOC(=O)c1ccccc1C(=O)OCCCCCC | inactive | 
CCC(C)c1cc([N+](=O)[O-])cc([N+](=O)[O-])c1O (stereo not given) | inactive | 
C[C@]12CCC(=O)C=C1CC[C@@H]1[C@@H]2CC[C@]2(C)C(=O)CC[C@@H]12 | inactive | 
CCOP(=S)(OCC)SCSC(C)(C)C | inactive | 
O=NN(c1ccccc1)c1ccccc1 | inactive | 
